From PubChem BioAssay

Each compound was assayed on Sam68 (KHDRBS1) (assay: Sam68 small-molecule binders, primary screen, biochemical, small-molecule microarray, 635 nm fluorescence (AID 1125;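 further: score merges 667 nm channel intensity with signal to noise over triplicate slides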)). Details: small-molecule microarray binding, higher = more signal.
CCOC(=O)C[C@H]1[C@H](OC(=O)c2ccccc2-c2ccccc2)[C@@H](NC(=O)c2ccc(-c3ccccc3)cc2)c2cc(OCCCO)ccc2N1C(=O)c1ccc2ccccc2n1 gave a composite z-score of 1.06. For C=CCC(OC(C)=O)[C@@H]1[C@@H](N(Cc2ccc(-c3ccccc3)cc2)C(=O)Cc2ccc(F)cc2)c2cc(OCCCO)ccc2N1C(=O)Cc1ccc(OC)cc1 (stereo not given in full), the composite z-score was -0.274. With O=C(NCC(F)(F)F)[C@@H]1c2ccccc2C(=O)N(Cc2ccc(OC(F)(F)F)cc2)[C@H]1c1ccc(CO)cc1 the composite z-score was 0.761. With COC(=O)CCCCCCC(=O)Nc1ccc(NC(=O)CCCC[P+](c2ccccc2)(c2ccccc2)c2ccccc2)cc1 the composite z-score was 0.559. CCCCCCc1nc(C2CC2)cc2c1[Si](C(C)C)(C(C)C)OC2 was tested, and the composite z-score was -0.826. Work on O=C1O[C@H](c2ccccc2)[C@H](c2ccccc2)N2[C@H]1[C@@H](C(=O)Nc1nc3ccccc3s1)[C@]1(C(=O)Nc3ccccc31)[C@H]2c1ccc(OCCO)cc1 yielded a composite z-score of 1.3. For C=C(/C(=C/C[C@H](OC(=O)c1ccncc1)c1ccc(CO)o1)c1cc(C(=O)OC)ccc1OC)C(C)C, the composite z-score was 1.05. With CN(C)C(=O)[C@@]1(CCS(=O)(=O)c2ccccc2)N=C(c2ccc(OCCCO)cc2)O[C@H]1c1ccccc1 the composite z-score was 1.16. In the case of O=C1OCCC/C=C\[C@H]2OC34C=CCN(CCN5CCOCC5)C(=O)[C@H]3N(CCCCCCO)C(=O)[C@@H]4C12 (stereo not given in full), the composite z-score is reported as 0.184. O=C1C2C=CC(C(O)c3ccc(Br)cc3)N(Nc3ccccc3F)C2C(=O)N1c1ccccc1 (stereo not given) was tested, and the composite z-score was 0.68. For CCCCC(=C=CC[C@@H](O)c1ccccc1OCCO)C[C@@H](O)COCc1ccccc1, the composite z-score was 0.471. O=C1O[C@@H](c2ccccc2)[C@@H](c2ccccc2)N2[C@@H](c3ccc(O)cc3)[C@]3(C(=O)Nc4ccc(C#CC5=CCCCC5)cc43)[C@@H](C(=O)NC[C@H](O)c3ccccc3)[C@H]12 gave a composite z-score of 1.31. NC(=O)NCC#Cc1ccc2c(c1)[C@]1(C(=O)N2)[C@H](C(=O)NC[C@H](O)c2ccccc2)[C@H]2C(=O)O[C@H](c3ccccc3)[C@H](c3ccccc3)N2[C@@H]1c1ccc(OCCO)cc1 showed a composite z-score of 1.01. CC(C)N1CC=CC23O[C@@H]4C=CCOC(=O)[C@@H]4[C@H]2C(=O)N(CCCO)[C@@H]3C1=O (stereo not given in full) was tested, and the composite z-score was 0.234. Work on N#Cc1ccc(C(O)C2C=CC3C(=O)N(c4ccccc4)C(=O)C3N2Nc2ccccc2)cc1 (stereo not given) yielded a composite z-score of 0.195. In the case of CCCCN1CC=CC23O[C@@H]4/C=C\CCC(C)OC(=O)C4[C@H]2C(=O)N(C(CO)C(C)C)[C@@H]3C1=O (stereo not given in full), the composite z-score is reported as -0.468. C=CCN1Cc2ccccc2[C@H]2OC(c3ccc(OCCCO)cc3)=N[C@@]2(CC=C)C1=O was tested, and the composite z-score was 1.31. CC(CO)N1C(=O)[C@@H]2[C@H]3C(=O)OCC=C[C@H]3OC23C=CCN(CCN2CCOCC2)C(=O)[C@@H]13 (stereo not given in full) showed a composite z-score of -0.0161. CCCCCCc1nc(-c2cc(C)c(OC)c(C)c2)c(C)c2c1[Si](C(C)C)(C(C)C)OC2 showed a composite z-score of -0.611. Compound C=C(COC)/C(=C/C[C@H](OC(=O)c1ccncc1)c1ccccc1OCCO)c1cnc2ccccc2c1 has a composite z-score of 1.29. In the case of CO[C@H]1O[C@H](CO)[C@@H](OC(=O)Nc2ccc3c(c2)OCO3)[C@H](OC(=O)c2cc3ccccc3[nH]2)[C@H]1OC(=O)c1cc2ccccc2[nH]1, the composite z-score is reported as 0.12. O=C1N(Cc2ccccc2)c2ccccc2[C@@H]2OC(c3ccc(OCCCO)cc3)=N[C@]12Cc1ccccc1 gave a composite z-score of 1.3. For CCOC(=O)c1ccc(NC(=O)O[C@H]2[C@H](OC(=O)Nc3ccc4c(c3)OCO4)[C@@H](OC(=O)Nc3ccc4c(c3)OCO4)[C@@H](OC)O[C@@H]2CO)cc1, the composite z-score was 1.31. C=CCC(OC(C)=O)[C@@H]1[C@@H](N(Cc2cccc3ccccc23)C(=O)Cc2ccc(OC)cc2)c2cc(OCCCO)ccc2N1C(=O)c1ccc2ccccc2n1 (stereo not given in full) gave a composite z-score of 0.404. For COCCCNC(=O)[C@@]1(Cc2ccccc2CN=[N+]=[N-])N=C(c2ccc(OCCCO)cc2)O[C@H]1c1ccccc1, the composite z-score was 1.3. COC(=O)[C@@]1(Cc2ccccc2)[C@H]2c3cc(C(=O)N(C)C)n(CCc4ccc(O)c(OC)c4)c3C[C@H]2CN1C(=O)c1ccccc1 was tested, and the composite z-score was 0.169. Compound CN1C(=O)C2C=CC(C(O)COCc3ccccc3)N(N(c3ccccc3)c3ccccc3)C2C1=O (stereo not given) has a composite z-score of 1.05. Compound CC(c1ccccc1)C(O)C1C=CC2C(=O)N(c3ccccc3)C(=O)C2N1Nc1ccc([N+](=O)[O-])cc1 (stereo not given) has a composite z-score of 1.05. For [N-]=[N+]=NCc1ccccc1[C@H]1OC(c2ccc(OCCCO)cc2)=N[C@@]1(CCS(=O)(=O)c1ccccc1)C(=O)N1CCCCC1, the composite z-score was 1.31. Work on [N-]=[N+]=Nc1ccccc1C[C@]1(C(N)=O)N=C(c2ccc(OCCCO)cc2)O[C@H]1c1ccccc1N=[N+]=[N-] yielded a composite z-score of 1.31. Compound COc1cc(CO)cc(I)c1O[C@H]1C=C(C(=O)NCCO)C[C@@H](NCc2ccc(F)cc2)[C@@H]1O has a composite z-score of 0.352. In the case of CCCC[C@@H]1C[C@H]1[C@@H](NC(=O)c1cccs1)c1ccc(C(F)(F)F)cc1, the composite z-score is reported as -0.154. In the case of COCCOC(=O)N1C(=O)[C@@]2(c3cc(C#CC4=CCCCC4)ccc31)[C@H](C(N)=O)[C@H]1C(=O)O[C@H](c3ccccc3)[C@H](c3ccccc3)N1[C@@H]2c1ccccc1OCCO, the composite z-score is reported as 1.31. For O=C1OCCC=C[C@H]2OC34C=CCN(Cn5nnc6ccccc65)C(=O)[C@H]3N(CCCCCCO)C(=O)[C@@H]4C12 (stereo not given in full), the composite z-score was -0.365. Work on Cc1ccc(S[C@]2(C(=O)O)CC(=O)N(Cc3cc(C(F)(F)F)cc(C(F)(F)F)c3)[C@@H]2c2ccc(CO)cc2)cc1 yielded a composite z-score of -0.25.
